Experimental findings from PubChem BioAssay are described below.

The test system of assay [1] is Wnt5a (protein binding on small-molecule microarray). The experiment in a line: small molecules binding Wnt5a protein – biophysical, small-molecule microarray, 635/667 nm fluorescence, primary screen (AID 1142).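 Note: fluorescence read at 667 nm with signal to noise per printed feature.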 To be noted: 635 nm fluorescence, higher = more signal.
The nature of assay [2]: ATP-based viability of Huh7 replicon cells – cell-based, CellTiter-Glo luminescence, basal, 48 h, cytotoxicity control for HCV replication inhibitor project, primary screen (AID 1143).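 Note: Huh7 hepatoma cells carrying a hepatitis C replication reporter with no stimulus; test concentration not given here.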 To be noted: higher = more signal, called active from +8 up or from −8 down.
Assay [3] can be described thus: Pseudomonas biofilm growth suppression – PAO1 strain, BacTiter-Glo luminescence, LB-PBS, primary screen (AID 1144). To be noted: P. aeruginosa PAO1 biofilm, 12 h, higher = more signal.
A short description of assay [4]: basal CRE-LacZ reporter activity in PC12 – cell-based, unstimulated, primary screen (AID 1145). The settings on record: no forskolin, luminescence, 4.5 h, higher = more signal, called active from +8 up or from −8 down.
A short description of assay [5]: forskolin-driven CRE-LacZ activity in PC12 – cell-based, CRE-LacZ reporter, forskolin-stimulated, primary screen (AID 1146).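 Note: PC12 cells with 6xCRE LacZ reporter stimulated by forskolin 10 µM; beta-galactosidase reporter signal reflecting CREB driven transcription.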 The settings on record: luminescence, 4.5 h, higher = more signal, called active from +8 up or from −8 down.
The target of assay [6] is Streptavidin (Streptomyces avidinii) (UniProt P22629). The experiment in a line: compounds binding control protein streptavidin – biophysical, small-molecule microarray, 635/667 nm fluorescence, artefact control for SMM compound annotation, primary screen (AID 1147).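 Note: signal reflects streptavidin binding to arrayed compounds as a control protein.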 The settings on record: higher = more signal.
The nature of assay [7]: probe aInhba binding on compound microarray – biochemical, small-molecule microarray, 635/667 nm fluorescence, primary screen (AID 1148).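 Note: score merges 667nm spot fluorescence with signal-to-noise for antibody binding to printed compounds.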 The settings on record: higher = more signal.
In assay [8] the target is Torsin-1A (Homo sapiens) (UniProt O14656). The experiment in a line: TOR1A wild-type binding on microarray – cell lysate, small-molecule microarray, lysate, 635/667 nm, primary screen (AID 1149). The settings on record: COS7 hTOR1A-WT lysate, 635 nm fluorescence, higher = more signal.
The target is the same in assay [9]. The experiment in a line: torsin A mutant lysate binding on microarrays – cell lysate, small-molecule microarray, COS7 lysate, 635/667 nm fluorescence, primary screen (AID 1150).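 Note: score pools 667 nm emission and signal to noise measuring lysate protein binding.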 The settings on record: COS7 hTOR1A mutant lysate, 635 nm fluorescence, higher = more signal.
Assay [10] concerns Sonic hedgehog protein (Shh). The experiment in a line: Sonic hedgehog microarray binding compounds – biochemical, small-molecule microarray, 635/667 nm fluorescence, primary screen (AID 1151).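 Note: Shh protein binding to compounds spotted on small-molecule microarray slides; score combines spot fluorescence intensity with signal-to-noise across triplicate slides.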 The settings on record: 635 nm fluorescence, higher = more signal.

The source made the active and inactive calls. Unless noted, the rule behind the calls is not given here.

Sequence of Torsin-1A (Homo sapiens) (O14656 whole entry, looked up): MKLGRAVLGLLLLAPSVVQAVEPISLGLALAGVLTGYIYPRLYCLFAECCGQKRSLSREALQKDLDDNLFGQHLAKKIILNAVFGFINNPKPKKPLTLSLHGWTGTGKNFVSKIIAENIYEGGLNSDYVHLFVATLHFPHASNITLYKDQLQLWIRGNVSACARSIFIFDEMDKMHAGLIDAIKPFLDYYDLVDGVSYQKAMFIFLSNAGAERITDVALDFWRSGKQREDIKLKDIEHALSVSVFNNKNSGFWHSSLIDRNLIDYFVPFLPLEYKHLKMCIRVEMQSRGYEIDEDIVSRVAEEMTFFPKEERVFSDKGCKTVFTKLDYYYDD
Sequence of Streptavidin (Streptomyces avidinii) (P22629 whole entry, looked up): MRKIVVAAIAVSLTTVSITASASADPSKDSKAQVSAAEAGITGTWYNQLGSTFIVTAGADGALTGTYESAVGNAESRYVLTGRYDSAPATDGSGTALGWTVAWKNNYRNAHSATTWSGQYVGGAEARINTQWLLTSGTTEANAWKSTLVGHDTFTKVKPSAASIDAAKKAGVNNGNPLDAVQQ

As to `O=C1NC(=O)C2C1C=CC(C(O)c1ccco1)N2Nc1ccccn1` (stereo not given), the composite z-score in assay [1] is 0.0477; in [6] it was -0.124; in [7], -0.221; in assay [8], 0.322; in [9], 0.316; in assay [10], 0.366. Further, the z-score was 0.829 (inactive) in [2], 0.0748 (inactive) in assay [3], -0.522 (inactive) in assay [4] and 0.413 (inactive) in assay [5].
Turning to `O=C1N(Cc2ccccc2)Cc2ccccc2[C@@H]2OC(c3ccc(OCCCO)cc3)=N[C@]12CCS(=O)(=O)c1ccccc1`, the composite z-score in [1] is 0.534; in [6], 0.379; in assay [7], 0.0742; in assay [8], 0.529; in assay [9], 0.489; in assay [10], 1.42. Moreover, the z-score in [2] is -2.33 (inactive); in assay [3] it was 0.245 (inactive); in [4] it was 3.78 (inactive); in assay [5], -0.832 (inactive).
As for `COc1cc2c(cc1OC)CN(C(=O)[C@@H]1[C@H]3C(=O)O[C@H](c4ccccc4)[C@H](c4ccccc4)N3[C@H](c3ccc(OCCO)cc3)[C@@]13C(=O)Nc1ccc(C#CC4(O)CCCCCC4)cc13)CC2`, the composite z-score was 0.754 in assay [1]; 1.51 in [6]; -0.164 in assay [7]; 0.746 in [8]; 1.09 in assay [9]; 1.44 in [10]. The z-score in [2] is -3.13 (inactive); in assay [3] it was -1.35 (inactive); in assay [4], -0.608 (inactive); in assay [5], 0.419 (inactive).
`CCCCC(O)C1C=CC2C(=O)N(c3ccccc3)C(=O)C2N1Nc1ccc(C(C)C)cc1` (stereo not given): the composite z-score in assay [1] is 0.261; in assay [6], 0.486; in assay [7] it was 0.341; in assay [8] it was -0.149; in [9] it was 0.214; in assay [10] it was -0.207. Besides, the z-score in assay [2] is -0.714 (inactive); in [3], -0.905 (inactive); in [4] it was 1.38 (inactive); in assay [5], 0.232 (inactive).
As for `CC(CO)N1C(=O)[C@@H]2[C@H]3C(=O)OCC=C[C@H]3OC23C=CCN(C(C)(C)C)C(=O)[C@@H]13` (stereo not given in full), the composite z-score in assay [1] was -0.329; in [6], 0.769; in assay [7], -0.154; in [8], -1.5; in assay [9], -0.163; in assay [10], -0.405. Further, the z-score is -0.304 (inactive) in [2], 1.15 (inactive) in assay [3], -0.354 (inactive) in [4] and -0.304 (inactive) in assay [5].
In the case of `CC(CO)N1C(=O)[C@@H]2[C@H]3C(=O)OCC=C[C@H]3OC23C=CCN(CCN2CCOCC2)C(=O)[C@@H]13` (stereo not given in full), the composite z-score in [1] was 0.0471; in assay [6], -0.418; in [7], -0.314; in assay [8] it was -0.829; in assay [9], -0.475; in [10], 1.65. Moreover, the z-score in assay [2] is -0.62 (inactive); in assay [3] it was 1.3 (inactive); in [4], 0.463 (inactive); in [5], 0.0027 (inactive).
In the case of `CCOC(=O)C[C@H]1[C@H](OC(=O)c2cc3ccccc3oc2=O)[C@@H](NC(=O)c2ccc(-c3ccccc3)cc2)c2cc(OCCCO)ccc2N1C(=O)c1ccccc1`, the composite z-score was 0.624 in [1]; 0.509 in [6]; 0.027 in assay [7]; 1.4 in [8]; -0.0812 in assay [9]; 1.87 in [10]. The z-score was -2.84 (inactive) in assay [2], 1.02 (inactive) in assay [3], 5.66 (inactive) in assay [4] and -0.818 (inactive) in assay [5].
Take `CC(C)C(=C=CC[C@H](O)c1cccc(OCCO)c1)C[C@H](O)c1cc(Cl)cc(Cl)c1O`: the composite z-score is 0.255 in assay [1]; 0.092 in assay [6]; -0.116 in [7]; 0.605 in [8]; -0.356 in assay [9]; 1.95 in assay [10]. Also, the z-score in [2] is -0.254 (inactive); in [3], -1.02 (inactive); in assay [4], 5.53 (inactive); in [5] it was 0.813 (inactive).
Regarding `CCC[C@@H]1C[C@@]1(CCC)[C@@H](NC(=O)OCc1ccccc1)c1ccc(-c2ccccc2)cc1`, the composite z-score in assay [1] is -0.189; in [6] it was -0.504; in assay [7], -0.12; in assay [8] it was -0.301; in assay [9] it was -0.928; in [10] it was -0.895. The z-score in assay [2] is -1.28 (inactive); in assay [3], -0.0658 (inactive); in [4], -0.375 (inactive); in assay [5], 0.785 (inactive).
With `CCCNC(=O)[C@@]1(c2ccc([N+](=O)[O-])cc2)CC(=O)N(C2CCCCC2)[C@@H]1c1ccc(CO)cc1`, the composite z-score in [1] is -0.0471; in assay [6], 0.206; in [7], 0.138; in assay [8] it was 0.0388; in assay [9] it was 0.455; in [10] it was 0.511. Further, the z-score in [2] is -1.83 (inactive); in [3], 0.812 (inactive); in assay [4] it was 0.324 (inactive); in assay [5], -0.775 (inactive).
`O[C@@H](Cc1ccccc1)[C@@H](/C=C/C1CC1)N(CC#Cc1ccccc1)Cc1cccc(Cl)c1`: the composite z-score in assay [1] was -0.501; in assay [6] it was -0.679; in [7], -0.302; in [8], -0.662; in [9], -0.976; in assay [10], -1.03. The z-score is -1.09 (inactive) in assay [2], -0.94 (inactive) in assay [3], 2.04 (inactive) in [4] and -0.295 (inactive) in assay [5].
As for `CCOC(=O)C[C@H]1[C@H](OC(=O)c2ccccc2-c2ccccc2)[C@@H](NC(=O)C2CCCCC2)c2cc(OCCCO)ccc2N1C(=O)Cc1ccc(OC)cc1`, the composite z-score in assay [1] is 0.0136; in assay [6], 0.0611; in assay [7], -0.0736; in assay [8], -0.0183; in assay [9], 0.307; in assay [10] it was -0.0275. The z-score in assay [2] is -0.226 (inactive); in assay [3], 0.642 (inactive); in [4], 4.65 (inactive); in assay [5], 0.899 (inactive).
As to `O=C1O[C@H](c2ccccc2)[C@H](c2ccccc2)N2[C@H]1[C@@H](C(=O)O)[C@]1(C(=O)Nc3ccc(C#CC4=CCCCC4)cc31)[C@H]2c1ccc(O)cc1`, the composite z-score was 0.423 in [1]; -0.0343 in assay [6]; -0.157 in assay [7]; -0.107 in assay [8]; 0.298 in [9]; 1.22 in assay [10]. In addition, the z-score in [2] was -0.53 (inactive); in assay [3], 0.608 (inactive); in [4], 1.72 (inactive); in assay [5], 0.945 (inactive).
As for `O=C1NC(=O)C2C1C=CC(C(O)c1c(F)cccc1Cl)N2Nc1ccc(Cl)cc1Cl` (stereo not given), the composite z-score is 0.275 in [1]; 1.23 in [6]; 0.414 in [7]; 0.465 in [8]; 1.27 in [9]; -0.854 in [10]. The z-score in assay [2] is -1.37 (inactive); in assay [3], -0.159 (inactive); in [4] it was 0.632 (inactive); in assay [5] it was -0.524 (inactive).
